Laboratory results from PubChem BioAssay AID1159580 (chemical genetic matrix, 2015).
“And” between values parts separate entries of the source, which are not always exact repeats. Identical values can stand only once. Screen size: about 5,500 compounds; about 2,000 (36%) were called active. Not shown: some 18% with an inconclusive outcome. Rule as the data show it: active = normalized growth mostly below about 0.91 (no sharp cut-off); inconclusive = no clear call, values can overlap the other calls; inactive = mostly above about 0.92. Some of the results follow.

Test: chemical genetic growth profiling, strain panel (AID 1159580);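 also: tested at 20 µM; growth read once vehicle control cultures reached saturation at 30 °C; 1 = growth at the plate median or of vehicle wells; lower values mean less growth of the strain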
Conditions: S. cerevisiae deletion strains, growth OD

Measured: normalized growth

COc1cc2c3cc1Oc1cc(ccc1O)C[C@@H]1c4c(cc(OC)c(O)c4Oc4ccc(cc4)C[C@@H]3N(C)CC2)CC[N+]1(C)C
inactive: locus YAL021C, strain ccr4, active compounds read low 1 | locus YAL026C, strain drs2, active compounds read low 0.976 | locus YAL030W, strain snc1, active compounds read low 1.01 | locus YBL061C, strain skt5, active compounds read low 1 | locus YBR009C, strain hhf1, active compounds read low 0.943 | locus YBR021W, strain FUR4, active compounds read low 0.998 | locus YBR023C, strain chs3, active compounds read low 0.997 | locus YBR171W, strain sec66, active compounds read low 1.01 | locus YBR229C, strain ROT2, active compounds read low 1 | locus YBR231C, strain swc5, active compounds read low 1.02 | locus YBR279W, strain paf1, active compounds read low 0.991 | locus YCL011C, strain gbp2, active compounds read low 0.954 | locus YCL016C, strain dcc1, active compounds read low 0.939 | locus YCL029C, strain bik1, active compounds read low 0.999 | locus YCL069W, strain vba3, active compounds read low 0.998 | locus YCR088W, strain abp1, active compounds read low 0.997 | locus YDL005C, strain med2, active compounds read low 1 | locus YDL035C, strain GPR1, active compounds read low 1 | locus YDL040C, strain nat1, active compounds read low 1.01 | locus YDL074C, strain BRE1, active compounds read low 1.02 | locus YDL101C, strain DUN1, active compounds read low 1.02 | locus YDL185W, strain tfp1, active compounds read low 1.01 | locus YDL192W, strain arf1, active compounds read low 0.998 | locus YDR001C, strain nth1, active compounds read low 0.972 | locus YDR069C, strain doa4, active compounds read low 1.02 | locus YDR101C, strain arx1, active compounds read low 1 | locus YDR137W, strain rgp1, active compounds read low 1 | locus YDR159W, strain sac3, active compounds read low 0.927 | locus YDR162C, strain NBP2, active compounds read low 1.03 | locus YDR195W, strain ref2 1.01 | locus YDR297W, strain sur2, active compounds read low 1 | locus YDR318W, strain mcm21, active compounds read low 0.994 | locus YDR334W, strain swr1, active compounds read low 0.979 | locus YDR335W, strain msn5, active compounds read low 0.995 | locus YDR388W, active compounds read low 1 | locus YDR392W, strain spt3, active compounds read low 0.769 | locus YDR502C, strain sam2, active compounds read low 1 | locus YEL003W, strain gim4, active compounds read low 1 | locus YEL037C, strain rad23, active compounds read low 0.999 | locus YEL061C, strain CIN8 (second series), active compounds read low 0.967 | locus YEL061C, strain CIN8, active compounds read low 1.01 | locus YER015W, strain faa2, active compounds read low 0.996 | locus YER016W, strain bim1, active compounds read low 0.988 | locus YER110C, active compounds read low 1.01 | locus YER111C, strain swi4, active compounds read low 0.994 | locus YER155C, strain BEM2 (second series), active compounds read low 1.05 | locus YER155C, strain BEM2, active compounds read low 1.02 | locus YER167W, strain BCK2, active compounds read low 1.01 | locus YFR010W, strain ubp6, active compounds read low 0.989 | locus YGL078C, strain dbp3, active compounds read low 0.993 | locus YGL086W, strain mad1, active compounds read low 1.03 | locus YGL167C, strain pmr1, active compounds read low 1 | locus YGL173C, strain kem1, active compounds read low 1 | locus YGL227W, strain vid30, active compounds read low 0.981 | locus YGL240W, strain doc1, active compounds read low 1.02 | locus YGL248W, strain PDE1, active compounds read low 1.02 | locus YGL253W, strain hxk2, active compounds read low 0.978 | locus YGR135W, strain pre9, active compounds read low 0.989 | locus YGR252W, strain gcn5, active compounds read low 0.947 | locus YHR013C, strain ard1, active compounds read low 0.943 | locus YHR027C, strain rpn1, active compounds read low 0.988 | locus YHR030C, strain SLT2, active compounds read low 1 and 0.98 | locus YHR079C, strain IRE1 (second series), active compounds read low 1.01 | locus YHR079C, strain IRE1, active compounds read low 0.981 | locus YHR094C, strain hxt1, active compounds read low 0.996 | locus YHR129C, strain ARP1, active compounds read low 1.02 | locus YHR142W, strain chs7, active compounds read low 1 | locus YHR200W, strain rpn10, active compounds read low 0.993 | locus YIL066C, strain RNR3, active compounds read low 1.01 | locus YIL073C, strain SPO22, active compounds read low 1.07 | locus YIL125W, strain kgd1, active compounds read low 1.01 | locus YIR030C, strain dcg1, active compounds read low 0.997 | locus YJL092W, strain hpr5, active compounds read low 0.988 | locus YJL095W, strain BCK1 (second series), active compounds read low 1 | locus YJL095W, strain BCK1, active compounds read low 1.06 and 0.983 | locus YJL115W, strain asf1, active compounds read low 0.983 | locus YJL129C, strain trk1, active compounds read low 1 | locus YJL134W, strain LCB3, active compounds read low 1.01 | locus YJL154C, strain vps35, active compounds read low 0.992 | locus YJL164C, strain tpk1, active compounds read low 0.957 | locus YJL166W, strain qcr8, active compounds read low 1.04 | locus YJL168C, strain set2, active compounds read low 1.01 | locus YJL187C, strain SWE1 (second series), active compounds read low 1.04 | locus YJL187C, strain SWE1, active compounds read low 1.01 | locus YJR043C, strain POL32, active compounds read low 0.991 | locus YJR066W, strain TOR1, active compounds read low 0.969 | locus YJR075W, strain HOC1, active compounds read low 1.03
